Screens: PubChem BioAssay, Sanford-Burnham Center for Chemical Genomics
CYP2C9 activ: CYP2C9 (human) activation; P11712; recombinant CYP2C9, luciferin-H conversion, luminescence; hits give high values; factor 1 = untreated enzyme, 0 = blocked; activation factor at 5 µM; 96,000 tested, 1.4% active;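 active = activation factor of 2 or more for CYP2C9 at a 5 µM dose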;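 also: 0 = sulfaphenazole-blocked wells and 1 = vehicle-only wells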
CYP2C19 inhib: human CYP2C19 inhibition; inhibition, % at 5 µM; CYP2C19 Supersomes, luciferin-H EGE luminescence, 30 min; 96,000 tested, 21% active; AID 778; P33261;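 active = CYP2C19 inhibition above a set limit at 5 µM in the primary screen, cut at about 50% in these data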;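 also: plate controls were negative control wells for no effect and 2.5 mM tranylcypromine positive control for full effect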
CYP2C19 activ: increases human CYP2C19 enzyme activity; P33261; recombinant CYP2C19, luciferin-H EGE luminescence; hits give high values; 0 = fully inhibited enzyme, 1 = untreated enzyme; activation factor at 5 µM; 96,000 tested, under 10 active; AID 1025;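 active = activation factor of at least 2 at 5 µM in the primary screen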;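 also: 0 = wells with 2.5 mM tranylcypromine and 1 = vehicle-only wells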
PLAP activator: human PLAP activation; purified PLAP enzyme, luminescent substrate read-out; hits give high values; P05187; activation fold at 20 µM; 96,000 tested, 1.2% active; in the data active = activation fold above about 2
Target sequence (P05187 whole entry, looked up): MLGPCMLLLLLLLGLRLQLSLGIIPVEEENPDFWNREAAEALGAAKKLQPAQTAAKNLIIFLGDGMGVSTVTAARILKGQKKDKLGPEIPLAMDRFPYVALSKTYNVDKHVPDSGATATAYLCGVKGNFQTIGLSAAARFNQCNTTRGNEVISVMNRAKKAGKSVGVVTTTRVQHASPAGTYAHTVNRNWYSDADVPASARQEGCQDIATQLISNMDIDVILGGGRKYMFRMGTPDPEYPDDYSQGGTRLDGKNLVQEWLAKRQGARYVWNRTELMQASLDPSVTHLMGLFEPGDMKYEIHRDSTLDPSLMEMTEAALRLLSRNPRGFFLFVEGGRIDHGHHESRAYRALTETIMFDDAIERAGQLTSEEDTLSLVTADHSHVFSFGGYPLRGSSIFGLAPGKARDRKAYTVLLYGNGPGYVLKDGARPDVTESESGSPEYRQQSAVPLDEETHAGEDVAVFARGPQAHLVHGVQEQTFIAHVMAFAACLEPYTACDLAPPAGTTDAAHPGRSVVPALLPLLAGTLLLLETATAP
CYP2C9 inh: human CYP2C9 inhibition; P11712; inhibition, % at 5 µM; AID 777; CYP2C9 Supersomes, luciferin-H conversion, luminescence; 96,000 tested, 20% active;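 active = blocking of liver enzyme CYP2C9 beyond about 50% at 5 µM, limit read from the data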
* marks the source's active call; other numbers are inactive results. This is a sample that favours compounds with a hit; in the whole collection about 31% have one here.

SMILES	CYP2C9 activ	CYP2C19 inhib	CYP2C19 activ	PLAP activator	CYP2C9 inh
CCCCn1c(O)c(C(C)=NCCc2ccccc2)c(=O)[nH]c1=O	0.3	38	0.6	0.9	69*
CC(C)OC(=O)C1C(=O)NC2(C)CC1c1ccccc1O2 (stereo not given)	0.9	60*	0.4	1.1	13
Cc1c2cnn(CC(=O)N3CCC4(CC3)OCCO4)c(=O)c2c(C)n1Cc1ccccc1F	0.6	24	0.8	1.4	42
CC1(C)CC2(CCO1)NCCN1C(=O)CSC12 (stereo not given)	1.1	6	0.9	1.1	-5
O=C(c1ccccc1)c1cn(CC(=O)N2CCCC2)c2ccccc12	0.9	10	0.9	1.1	12
CC(C)(C)c1ccc(O)c(CN2CCN(c3ccccc3)CC2)c1	0.8	22	0.8	0.9	22
O=c1c2ccccc2nc(-c2ccc(-c3ccccc3)cc2)n1-c1ccncc1	0.7	-3	1	1	26
CC(C)CCP(=O)(O)c1ccccc1	0.8	4	1	1	20
Cc1c(C(=O)N2CCC3(CC2)OCCO3)oc2ccccc12	1.1	98*	0	1.4	-13
CC(C)N1C(=O)CCC1C(=O)N1CCC2(CC1)OCCO2 (stereo not given)	1	-5	1	0.9	-3
O=P(OCC(F)(F)C(F)F)(N1CCOCC1)N1CCOCC1	1	2	1	0.8	-4
Cc1nc2c(c(C)nn2-c2ccccc2)c(C)c1CCC(=O)N1CCC2(CC1)OCCO2	0.9	16	0.8	1.5	5
O=C1NC(=O)[C@]2(Cc3ccccc3N3CCN(c4ccccc4)CC32)C(=O)N1Cc1ccccc1 (stereo not given in full)	0.1	71*	0.3	1.5	91*
Fc1ccc2c(c1)nnn2C1CCN(Cc2nnnn2C2CCCCC2)CC1	0.2	67*	0.3	1.5	75*
Cc1cc(OCC(=O)OC(C)C)c2c3c(c(=O)oc2c1)CCCC3	0.7	6	0.9	1.2	28
Cc1ccccc1OCCN=Cc1c(O)n(C)c(=O)n(C)c1=O	0.7	64*	0.4	0.9	27
O=C(CNS(=O)(=O)c1ccc(Br)s1)N1CCC2(CC1)OCCO2	0.7	58*	0.4	1.1	27
Cc1ccc(S(=O)(=O)NP(=O)(Oc2ccccc2)Oc2ccccc2)cc1	0.2	13	0.9	1.4	78*
CC(=NCCN1CCOCC1)c1c(O)n(Cc2ccccc2)c(=O)[nH]c1=O	1	-10	1.1	1.2	-4
COC(=O)c1cc(COc2cc(C)cc3oc(=O)c4c(c23)CCC4)c(C)o1	0	78*	0.2	1	97*
CCOC(=O)[C@@]1(C#N)[C@@H]2C=CC(C(N)=O)=CN2[C@@H](C(N)=O)[C@@H]1c1cccc(Cl)c1	0.4	39	0.6	1.4	59*
Cc1cccc(CS(=O)(=O)Cc2ccc(C(=O)N3CCC4(CC3)OCCO4)o2)c1	0.4	33	0.7	1.4	58*
CCC(C)C12CN3CCN(CC(C)(C3)C1=O)C2 (stereo not given)	0.2	76*	0.2	0.9	77*
CC1=CC(=O)C2=C(C)CC(O)C3C(C)C(=O)OC3C12 (stereo not given)	1.1	-1	1	1	-15
FC(F)(F)c1cccc(-n2nnnc2C2(N3CCOCC3)CCCCC2)c1	0.7	57*	0.4	1	26
SMILES	CYP2C9 activ	CYP2C19 inhib	CYP2C19 activ	PLAP activator	CYP2C9 inh
O=C(Nc1ccc(Cl)cc1)Nc1nccs1	0.7	4	1	1.1	25
COc1cccc(OC)c1C(=O)Nc1nc(N)n(-c2ccccc2)n1	0.8	-16	1.2	0.8	18
Cc1sc2ncn(CC(=O)N3CCC4(CC3)OCCO4)c(=O)c2c1C	0.7	6	0.9	1.1	32
CN(C)c1ccc(NC(=O)CN2C(=O)CN=C(c3ccccc3)c3ccccc32)cc1	1	65*	0.3	1	1
O=c1c2ccccc2[nH]c(=S)n1-c1ccc2c(c1)OCO2	0.2	97*	0	0.9	83*
CCn1cc(C(=O)c2ccccc2)c2ccccc21	2.5*	28	0.7	0.8	-150
Cc1[nH]c2ccccc2c1C1=CCNCC1	0.3	21	0.8	1.1	74*
O=C(CCN1CCOCC1)NCC(=O)Nc1ccc(Br)cc1C(=O)c1ccccc1	1	-8	1.1	1.4	-4
N=C1C(c2ccccc2)=C(O)CN1Cc1ccco1	1	-7	1.1	1.1	-1
COc1ccccc1N1CCN(Cc2ccccc2Cl)CC1	0.8	44	0.6	0.9	16
O=C(Cc1ccccc1)N1CCN(C/C=C/c2ccccc2)CC1	0.6	28	0.7	1.3	41
CC1=C(C(=O)N2CCC3(CC2)OCCO3)C2(CCC(C)CC2)OC1=O (stereo not given)	0.6	93*	0.1	1.3	45
CN1CCN(CC(=O)Nc2ccc(Cl)cc2C(=O)c2ccccc2)CC1	1	4	1	1.5	3
COc1ccc(C2C(C(=O)N3CCC4(CC3)OCCO4)CC(=O)N2c2ccc(OC)cc2)cc1 (stereo not given)	0.5	61*	0.4	1.4	48
CCCCN1C(=O)NC(=O)C2(Cc3ccccc3N3CCOCC32)C1=O (stereo not given)	0.3	70*	0.3	1.3	67*
Cc1c(C(=O)N2CCC3(CC2)OCCO3)sc2ncnc(N(C)c3ccccc3)c12	0.3	13	0.9	1.4	73*
CC(=O)Nc1cc(C(=O)N2CCC3(CC2)OCCO3)ccc1Sc1ccc(C)cc1	0.6	41	0.6	1.5	36
CC1=C(/C=C/c2ccccc2)CCN(C)C1	0.8	9	0.9	1	19
O=c1c2ccccc2nc(CSc2ncnc3nc[nH]c23)n1-c1ccc(Cl)c(Cl)c1	0.6	28	0.7	1.6	44
Cc1ccc(-n2nc(C)c3c2NC(=O)CSC3c2ccc3c(c2)OCO3)cc1 (stereo not given)	0.6	34	0.7	1.4	44
COc1ccc2nc(NC(=O)CCc3nc(C4=CCN(C)CC4)no3)sc2c1	0.2	36	0.6	1.3	75*
ON1C2CCCCC2N(O)C1c1ccccc1 (stereo not given)	0.9	16	0.8	1.3	6
CCOC(=O)c1nc2ccccc2c(=O)n1-c1ccc(C)cc1	0.4	46	0.5	1.6	55*
O=C(CF)NC(Nc1cccc2cccnc12)C(Cl)(Cl)Cl (stereo not given)	0.6	89*	0.1	0.9	41
O=c1cccc2n1CC1CC2CN(C(c2ccccc2)c2sc3ncnn3c2O)C1 (stereo not given)	0.7	-21	1.2	1.2	26
Oc1c(Br)cc(Br)cc1CN1CCN(Cc2ccccc2)CC1	0.6	74*	0.3	2*	39
Cc1ccc(S(=O)(=O)N2CC3CC(C2)c2cccc(=O)n2C3)cc1 (stereo not given)	1	-2	1	1	2
